The record followed here is paper PMC7862700, “An all-to-all approach to the identification of sequence-specific readers for epigenetic DNA modifications on cytosine”.

What all share (assay): DAPPL (digital affinity profiling via proximity ligation, sequencing); 10 mM Tris-HCl pH 7.5, 50 mM NaCl, 1 mM DTT, 4% glycerol, room temperature, 30 min; GST-TFs on glutathione beads, 16-mer random dsDNA library, 0.1% formaldehyde crosslink after washing; high values mean tight binding
In one assay the target is T1, FEV (Homo sapiens, UniProt Q99581 1-238).
T1 sequence: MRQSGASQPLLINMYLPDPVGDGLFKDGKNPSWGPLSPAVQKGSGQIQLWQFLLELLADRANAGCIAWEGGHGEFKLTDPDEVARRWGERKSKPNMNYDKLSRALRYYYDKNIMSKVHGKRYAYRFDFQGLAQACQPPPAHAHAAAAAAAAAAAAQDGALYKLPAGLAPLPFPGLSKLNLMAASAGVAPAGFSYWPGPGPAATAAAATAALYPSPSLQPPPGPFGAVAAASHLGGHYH
As to conditions: protein: recombinant; tags: N-terminal GST; dsDNA, one strand shown. In a few lines:
(§1)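 Human transcription factors were made in yeast as GST fusions, captured on glutathione beads and barcoded with DNA. With a tag-only sample included, the pool was incubated with 200 nmole of a random double-stranded 16-mer DNA library in Tris/NaCl/DTT/glycerol buffer at room temperature for 30 min, then crosslinked with 0.1% formaldehyde after washing, ligated by proximity, amplified and sequenced. For binding signal, each hexamer's read frequency for a factor is divided by its frequency for the tag-only sample.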

The target in a further assay is ETV5 (Homo sapiens, UniProt P41161 1-510). As to conditions: protein: recombinant; tags: N-terminal GST; dsDNA, one strand shown. In a few lines: as §1
The target of the next assay is HSF1 (Homo sapiens, UniProt Q00613 1-529). As to conditions: protein: recombinant; tags: N-terminal GST; chain copies: 3; dsDNA, one strand shown. In a few lines:
as §1

In a further assay the target is T2, SPIC (Homo sapiens, UniProt Q8N5J4 1-248).
T2 sequence: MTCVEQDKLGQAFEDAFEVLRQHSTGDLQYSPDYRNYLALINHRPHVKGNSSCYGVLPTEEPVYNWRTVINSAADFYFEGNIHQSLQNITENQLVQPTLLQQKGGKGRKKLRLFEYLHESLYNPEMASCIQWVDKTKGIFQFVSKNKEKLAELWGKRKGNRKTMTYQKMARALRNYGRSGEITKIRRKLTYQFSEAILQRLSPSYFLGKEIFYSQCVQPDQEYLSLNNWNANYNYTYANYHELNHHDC
As to conditions: protein: recombinant; tags: N-terminal GST; dsDNA, one strand shown. The method in brief: as §1

A further assay deals with ELF4 (Homo sapiens, UniProt Q99607 1-663). As to conditions: protein: recombinant; tags: N-terminal GST; dsDNA, one strand shown. In a few lines: as §1
A further assay has as its target T3, ELK4 (Homo sapiens, UniProt P28324-2 1-405).
T3 sequence: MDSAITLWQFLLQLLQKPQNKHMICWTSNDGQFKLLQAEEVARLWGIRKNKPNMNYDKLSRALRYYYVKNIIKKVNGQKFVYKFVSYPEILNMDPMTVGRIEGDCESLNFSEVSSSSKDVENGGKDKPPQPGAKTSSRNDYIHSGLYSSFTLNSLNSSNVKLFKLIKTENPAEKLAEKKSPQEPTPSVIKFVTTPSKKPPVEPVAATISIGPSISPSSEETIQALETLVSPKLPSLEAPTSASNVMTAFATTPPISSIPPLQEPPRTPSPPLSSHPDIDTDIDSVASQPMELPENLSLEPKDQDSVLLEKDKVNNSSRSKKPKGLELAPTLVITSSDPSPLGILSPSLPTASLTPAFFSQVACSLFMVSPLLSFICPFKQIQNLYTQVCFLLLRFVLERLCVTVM
The following applies: protein: recombinant; tags: N-terminal GST; dsDNA, one strand shown. In a few lines: as §1

The target of a further assay is T4, ETV2 (Homo sapiens, UniProt O00321 1-342).
T4 sequence: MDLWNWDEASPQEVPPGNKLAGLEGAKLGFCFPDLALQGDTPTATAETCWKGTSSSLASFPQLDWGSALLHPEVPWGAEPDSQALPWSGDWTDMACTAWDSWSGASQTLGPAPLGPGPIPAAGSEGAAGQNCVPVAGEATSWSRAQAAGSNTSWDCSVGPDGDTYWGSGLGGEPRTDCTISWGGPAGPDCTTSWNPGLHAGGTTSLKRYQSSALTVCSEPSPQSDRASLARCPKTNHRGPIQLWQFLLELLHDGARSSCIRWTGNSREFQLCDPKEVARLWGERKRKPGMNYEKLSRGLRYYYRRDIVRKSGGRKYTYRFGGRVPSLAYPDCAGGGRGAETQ
As to conditions: protein: recombinant; tags: N-terminal GST; dsDNA, one strand shown. In a few lines: as §1

Another assay has as its target T5, ELF3 (Homo sapiens, UniProt P78545 1-371).
T5 sequence: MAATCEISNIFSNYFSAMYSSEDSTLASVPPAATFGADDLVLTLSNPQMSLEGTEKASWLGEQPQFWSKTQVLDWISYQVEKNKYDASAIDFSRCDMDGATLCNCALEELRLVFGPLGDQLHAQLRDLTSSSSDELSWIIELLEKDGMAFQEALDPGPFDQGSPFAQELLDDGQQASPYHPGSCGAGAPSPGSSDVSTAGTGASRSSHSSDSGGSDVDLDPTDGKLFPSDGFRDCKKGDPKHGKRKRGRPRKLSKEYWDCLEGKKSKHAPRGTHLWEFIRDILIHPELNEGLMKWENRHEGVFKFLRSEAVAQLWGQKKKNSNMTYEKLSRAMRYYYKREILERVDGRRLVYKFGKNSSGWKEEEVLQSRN
As to conditions: protein: recombinant; tags: N-terminal GST; dsDNA, one strand shown. In a few lines: as §1

For another assay, the target named is CRX (Homo sapiens, UniProt O43186 1-299). The following applies: protein: recombinant; tags: N-terminal GST; dsDNA, one strand shown. In a few lines:
as §1

A further assay deals with ETV1 (Homo sapiens, UniProt P50549 1-477). As to conditions: protein: recombinant; tags: N-terminal GST; dsDNA, one strand shown. In a few lines:
as §1

The target of another assay is T6, ERF (Homo sapiens, UniProt P50548 1-548).
T6 sequence: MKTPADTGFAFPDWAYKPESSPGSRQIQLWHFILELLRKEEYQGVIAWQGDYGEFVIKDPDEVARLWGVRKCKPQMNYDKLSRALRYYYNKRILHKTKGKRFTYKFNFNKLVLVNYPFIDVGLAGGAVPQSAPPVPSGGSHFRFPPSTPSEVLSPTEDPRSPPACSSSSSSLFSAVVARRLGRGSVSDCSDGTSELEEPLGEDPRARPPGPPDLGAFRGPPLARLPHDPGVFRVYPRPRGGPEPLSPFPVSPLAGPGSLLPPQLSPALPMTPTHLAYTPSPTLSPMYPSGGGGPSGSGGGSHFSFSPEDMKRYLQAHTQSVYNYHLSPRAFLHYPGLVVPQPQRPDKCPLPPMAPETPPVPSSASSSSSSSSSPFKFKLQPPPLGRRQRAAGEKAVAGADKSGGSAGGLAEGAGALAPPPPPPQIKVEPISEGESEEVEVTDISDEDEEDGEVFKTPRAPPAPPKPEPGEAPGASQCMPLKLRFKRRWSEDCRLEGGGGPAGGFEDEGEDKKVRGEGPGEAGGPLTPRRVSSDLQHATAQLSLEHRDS
The following applies: protein: recombinant; tags: N-terminal GST; dsDNA, one strand shown. The method in brief: as §1

In a further assay the target is T7, ETV3L (Homo sapiens, UniProt Q6ZN32 1-361).
T7 sequence: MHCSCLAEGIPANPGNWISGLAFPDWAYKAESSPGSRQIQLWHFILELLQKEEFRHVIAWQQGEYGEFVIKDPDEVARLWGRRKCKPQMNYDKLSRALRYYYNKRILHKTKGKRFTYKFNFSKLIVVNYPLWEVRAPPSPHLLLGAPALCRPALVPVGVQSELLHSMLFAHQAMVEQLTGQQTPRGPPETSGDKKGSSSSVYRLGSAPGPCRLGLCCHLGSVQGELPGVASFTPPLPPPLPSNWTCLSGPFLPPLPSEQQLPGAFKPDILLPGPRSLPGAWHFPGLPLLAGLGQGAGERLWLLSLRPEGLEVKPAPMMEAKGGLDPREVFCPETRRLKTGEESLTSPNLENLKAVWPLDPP
The following applies: protein: recombinant; tags: N-terminal GST; dsDNA, one strand shown. In a few lines: as §1

The target of a further assay is T8, ETS2 (Homo sapiens, UniProt P15036 1-469).
T8 sequence: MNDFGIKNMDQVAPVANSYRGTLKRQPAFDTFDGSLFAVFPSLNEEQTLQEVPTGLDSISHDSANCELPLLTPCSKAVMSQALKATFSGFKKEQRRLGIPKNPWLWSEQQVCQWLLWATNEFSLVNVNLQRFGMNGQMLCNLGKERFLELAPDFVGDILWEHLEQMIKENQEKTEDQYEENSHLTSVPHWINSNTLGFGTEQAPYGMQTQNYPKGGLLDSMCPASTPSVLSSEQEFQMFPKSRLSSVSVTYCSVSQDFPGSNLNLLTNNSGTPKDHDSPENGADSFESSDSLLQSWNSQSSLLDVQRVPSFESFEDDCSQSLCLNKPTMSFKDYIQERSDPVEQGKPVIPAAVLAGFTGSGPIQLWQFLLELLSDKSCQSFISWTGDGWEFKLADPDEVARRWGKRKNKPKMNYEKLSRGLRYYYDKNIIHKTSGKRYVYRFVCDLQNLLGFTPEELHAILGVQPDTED
The following applies: protein: recombinant; tags: N-terminal GST; dsDNA, one strand shown. The method in brief: as §1

The target in a further assay is T9, SPDEF (Homo sapiens, UniProt O95238 1-335).
T9 sequence: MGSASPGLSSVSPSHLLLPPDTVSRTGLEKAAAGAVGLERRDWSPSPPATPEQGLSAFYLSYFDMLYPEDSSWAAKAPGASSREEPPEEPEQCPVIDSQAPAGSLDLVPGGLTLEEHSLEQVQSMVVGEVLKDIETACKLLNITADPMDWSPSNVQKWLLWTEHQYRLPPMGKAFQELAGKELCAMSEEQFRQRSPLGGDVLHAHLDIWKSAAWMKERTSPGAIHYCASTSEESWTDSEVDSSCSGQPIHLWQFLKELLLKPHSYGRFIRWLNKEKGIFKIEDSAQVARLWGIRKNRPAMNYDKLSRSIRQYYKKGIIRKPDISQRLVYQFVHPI
As to conditions: protein: recombinant; tags: N-terminal GST; dsDNA, one strand shown. The method in brief:
as §1

Another assay deals with T10, ETV7 (Homo sapiens, UniProt Q9Y603 1-341).
T10 sequence: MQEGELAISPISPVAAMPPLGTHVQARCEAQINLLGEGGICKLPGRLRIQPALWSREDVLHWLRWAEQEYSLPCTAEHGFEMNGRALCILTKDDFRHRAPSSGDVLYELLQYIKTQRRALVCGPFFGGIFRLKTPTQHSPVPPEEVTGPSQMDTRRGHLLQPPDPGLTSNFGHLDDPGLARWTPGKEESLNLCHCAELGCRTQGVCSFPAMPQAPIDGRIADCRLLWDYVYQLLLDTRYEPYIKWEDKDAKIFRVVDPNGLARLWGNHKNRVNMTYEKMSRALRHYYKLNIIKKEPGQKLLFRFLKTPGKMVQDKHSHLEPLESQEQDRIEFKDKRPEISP
As to conditions: protein: recombinant; tags: N-terminal GST; dsDNA, one strand shown. In a few lines: as §1

A further assay deals with T11, ELF5 (Homo sapiens, UniProt Q9UKW6-2 1-255).
T11 sequence: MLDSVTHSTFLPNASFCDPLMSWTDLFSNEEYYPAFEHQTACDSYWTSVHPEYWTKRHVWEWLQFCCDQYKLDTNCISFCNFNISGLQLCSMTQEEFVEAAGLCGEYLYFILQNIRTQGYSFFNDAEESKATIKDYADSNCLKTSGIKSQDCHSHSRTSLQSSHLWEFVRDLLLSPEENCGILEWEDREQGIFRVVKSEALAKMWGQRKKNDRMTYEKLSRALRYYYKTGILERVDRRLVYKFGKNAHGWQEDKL
The following applies: protein: recombinant; tags: N-terminal GST; dsDNA, one strand shown. The method in brief:
as §1

Another assay has as its target T12, ETV3 (Homo sapiens, UniProt P41162-2 1-143).
T12 sequence: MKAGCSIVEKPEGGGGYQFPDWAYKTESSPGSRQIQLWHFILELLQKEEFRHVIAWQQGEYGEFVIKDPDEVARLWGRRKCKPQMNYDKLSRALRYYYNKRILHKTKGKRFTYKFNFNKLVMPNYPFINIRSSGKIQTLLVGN
The following applies: protein: recombinant; tags: N-terminal GST; dsDNA, one strand shown. The method in brief: as §1

The next assay deals with ETV6 (Homo sapiens, UniProt P41212 1-452). As to conditions: protein: recombinant; tags: N-terminal GST; dsDNA, one strand shown. In a few lines: as §1
Chain of ETV6 (P41212 whole entry): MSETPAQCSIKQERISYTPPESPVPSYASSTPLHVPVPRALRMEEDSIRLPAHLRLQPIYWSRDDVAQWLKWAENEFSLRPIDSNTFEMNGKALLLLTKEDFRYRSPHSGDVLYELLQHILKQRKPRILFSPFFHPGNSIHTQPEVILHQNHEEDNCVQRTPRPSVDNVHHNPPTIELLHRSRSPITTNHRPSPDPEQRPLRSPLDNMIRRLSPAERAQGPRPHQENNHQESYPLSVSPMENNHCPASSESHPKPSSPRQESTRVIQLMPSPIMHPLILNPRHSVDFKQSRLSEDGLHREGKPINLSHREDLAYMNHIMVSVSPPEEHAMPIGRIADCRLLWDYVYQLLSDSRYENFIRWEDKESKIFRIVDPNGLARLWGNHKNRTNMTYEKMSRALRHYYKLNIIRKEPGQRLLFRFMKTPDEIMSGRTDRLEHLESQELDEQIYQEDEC

Chain of ETV5 (P41161 whole entry): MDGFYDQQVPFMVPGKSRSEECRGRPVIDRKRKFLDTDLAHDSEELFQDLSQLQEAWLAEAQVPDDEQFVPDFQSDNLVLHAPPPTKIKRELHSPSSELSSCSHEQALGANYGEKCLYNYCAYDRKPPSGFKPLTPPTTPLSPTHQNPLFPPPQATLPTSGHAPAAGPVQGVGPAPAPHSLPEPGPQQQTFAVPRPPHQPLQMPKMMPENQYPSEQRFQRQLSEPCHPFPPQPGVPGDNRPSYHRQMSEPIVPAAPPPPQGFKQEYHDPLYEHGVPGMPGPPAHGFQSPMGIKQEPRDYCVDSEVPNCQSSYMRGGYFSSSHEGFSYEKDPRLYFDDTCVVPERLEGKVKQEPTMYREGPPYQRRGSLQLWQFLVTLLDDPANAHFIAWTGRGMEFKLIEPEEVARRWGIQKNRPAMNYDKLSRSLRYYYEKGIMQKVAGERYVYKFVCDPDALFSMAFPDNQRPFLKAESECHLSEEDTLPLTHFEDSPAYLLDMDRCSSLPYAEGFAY
Chain of HSF1 (Q00613 whole entry): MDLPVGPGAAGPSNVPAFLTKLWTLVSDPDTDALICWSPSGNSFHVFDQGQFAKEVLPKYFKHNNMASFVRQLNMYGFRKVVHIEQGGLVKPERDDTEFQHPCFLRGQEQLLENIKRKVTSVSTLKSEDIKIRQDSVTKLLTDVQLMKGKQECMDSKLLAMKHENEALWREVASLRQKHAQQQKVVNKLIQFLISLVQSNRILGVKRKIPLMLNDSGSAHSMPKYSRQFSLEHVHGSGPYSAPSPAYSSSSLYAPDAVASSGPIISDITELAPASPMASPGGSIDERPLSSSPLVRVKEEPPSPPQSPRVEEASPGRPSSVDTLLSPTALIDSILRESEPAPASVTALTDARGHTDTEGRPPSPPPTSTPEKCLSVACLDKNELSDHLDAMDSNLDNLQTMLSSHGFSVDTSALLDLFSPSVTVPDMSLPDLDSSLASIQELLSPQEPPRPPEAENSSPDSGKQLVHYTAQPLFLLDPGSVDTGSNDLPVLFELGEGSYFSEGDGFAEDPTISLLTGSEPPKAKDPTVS
Chain of ELF4 (Q99607 whole entry): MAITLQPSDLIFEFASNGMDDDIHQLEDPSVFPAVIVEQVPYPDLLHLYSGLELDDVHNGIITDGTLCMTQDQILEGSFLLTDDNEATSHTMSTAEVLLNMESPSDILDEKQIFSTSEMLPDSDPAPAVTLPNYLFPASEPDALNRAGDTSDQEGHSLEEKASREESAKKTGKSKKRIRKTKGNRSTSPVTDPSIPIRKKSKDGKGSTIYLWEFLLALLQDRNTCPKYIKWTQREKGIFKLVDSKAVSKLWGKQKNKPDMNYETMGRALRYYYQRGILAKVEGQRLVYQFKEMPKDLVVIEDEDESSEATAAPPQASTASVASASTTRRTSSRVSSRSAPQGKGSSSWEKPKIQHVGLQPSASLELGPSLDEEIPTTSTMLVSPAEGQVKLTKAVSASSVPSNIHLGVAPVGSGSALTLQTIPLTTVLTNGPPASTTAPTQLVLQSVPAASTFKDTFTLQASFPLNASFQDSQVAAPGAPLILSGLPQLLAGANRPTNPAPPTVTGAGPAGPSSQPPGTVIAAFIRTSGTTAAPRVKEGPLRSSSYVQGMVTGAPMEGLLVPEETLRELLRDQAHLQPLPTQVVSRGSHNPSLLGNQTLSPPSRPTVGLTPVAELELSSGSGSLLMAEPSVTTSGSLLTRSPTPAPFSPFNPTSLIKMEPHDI
Chain of CRX (O43186 whole entry): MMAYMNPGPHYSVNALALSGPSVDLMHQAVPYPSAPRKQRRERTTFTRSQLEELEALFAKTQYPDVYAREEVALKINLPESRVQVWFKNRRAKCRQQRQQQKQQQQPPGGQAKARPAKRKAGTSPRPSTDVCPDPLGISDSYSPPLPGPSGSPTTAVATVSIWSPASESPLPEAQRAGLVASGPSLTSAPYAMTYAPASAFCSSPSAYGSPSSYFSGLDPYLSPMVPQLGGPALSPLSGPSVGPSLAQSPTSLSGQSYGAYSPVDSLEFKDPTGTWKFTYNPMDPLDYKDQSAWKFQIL
Chain of ETV1 (P50549 whole entry): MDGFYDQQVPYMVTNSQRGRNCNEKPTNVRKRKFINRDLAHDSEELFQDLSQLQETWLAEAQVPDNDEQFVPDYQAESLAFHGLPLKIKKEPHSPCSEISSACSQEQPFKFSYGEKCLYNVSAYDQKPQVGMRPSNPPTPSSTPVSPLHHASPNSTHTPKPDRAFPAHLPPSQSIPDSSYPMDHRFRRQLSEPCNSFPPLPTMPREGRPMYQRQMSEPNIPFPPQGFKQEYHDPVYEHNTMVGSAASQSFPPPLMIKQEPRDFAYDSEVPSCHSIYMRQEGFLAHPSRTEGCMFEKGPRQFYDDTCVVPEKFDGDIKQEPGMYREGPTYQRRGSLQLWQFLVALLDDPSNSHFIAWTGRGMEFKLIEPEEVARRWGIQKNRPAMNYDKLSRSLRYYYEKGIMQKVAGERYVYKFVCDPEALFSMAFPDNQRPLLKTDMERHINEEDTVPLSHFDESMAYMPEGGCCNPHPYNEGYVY

Regarding CATTTA, the binding signal is 1.23 fold enrichment (6-mer frequency, TF over GST control) with FEV; 1.22 fold enrichment (6-mer frequency, TF over GST control) in the assay with ETV5; 1.13 fold enrichment (6-mer frequency, TF over GST control) with HSF1; 1.17 fold enrichment (6-mer frequency, TF over GST control) with SPIC; 1.14 fold enrichment (6-mer frequency, TF over GST control) with ELF4; 1.17 fold enrichment (6-mer frequency, TF over GST control) with ELK4. Also, the binding signal with ETV2 is 1.34 fold enrichment (6-mer frequency, TF over GST control); in the assay with ELF3, 1.2 fold enrichment (6-mer frequency, TF over GST control); in the assay with CRX it was 1.36 fold enrichment (6-mer frequency, TF over GST control); in the assay with ETV1, 1.22 fold enrichment (6-mer frequency, TF over GST control); with ERF, 1.23 fold enrichment (6-mer frequency, TF over GST control); with ETV3L, 1.24 fold enrichment (6-mer frequency, TF over GST control). Also, the binding signal was 1.31 fold enrichment (6-mer frequency, TF over GST control) with ETS2; 1.22 fold enrichment (6-mer frequency, TF over GST control) with SPDEF; 1.27 fold enrichment (6-mer frequency, TF over GST control) with ETV7; 1.11 fold enrichment (6-mer frequency, TF over GST control) with ELF5; 1.23 fold enrichment (6-mer frequency, TF over GST control) in the assay with ETV3; 1.13 fold enrichment (6-mer frequency, TF over GST control) with ETV6.
